For some assays here: Results with a measured potency or affinity are listed apart.
Experiments:
Set-up in all cases: scale not given: direction of the effect not stated beside the values
[1] = target: Protein translocase subunit SecA (Escherichia coli (strain K12)) (UniProt P10408); test: Assay to Identify E. coli SecA ATPase Inhibitors; type: functional; details: 30 µM
[2] = target: T1, Ubiquitin-activating enzyme e1, putative (Leishmania donovani (strain BPK282A1)) (UniProt E9BSI1); test: Leishmania donovani Ubiquitin Activating Enzyme (LdE1); type: functional; details: 30 µM
T1 sequence (whole entry): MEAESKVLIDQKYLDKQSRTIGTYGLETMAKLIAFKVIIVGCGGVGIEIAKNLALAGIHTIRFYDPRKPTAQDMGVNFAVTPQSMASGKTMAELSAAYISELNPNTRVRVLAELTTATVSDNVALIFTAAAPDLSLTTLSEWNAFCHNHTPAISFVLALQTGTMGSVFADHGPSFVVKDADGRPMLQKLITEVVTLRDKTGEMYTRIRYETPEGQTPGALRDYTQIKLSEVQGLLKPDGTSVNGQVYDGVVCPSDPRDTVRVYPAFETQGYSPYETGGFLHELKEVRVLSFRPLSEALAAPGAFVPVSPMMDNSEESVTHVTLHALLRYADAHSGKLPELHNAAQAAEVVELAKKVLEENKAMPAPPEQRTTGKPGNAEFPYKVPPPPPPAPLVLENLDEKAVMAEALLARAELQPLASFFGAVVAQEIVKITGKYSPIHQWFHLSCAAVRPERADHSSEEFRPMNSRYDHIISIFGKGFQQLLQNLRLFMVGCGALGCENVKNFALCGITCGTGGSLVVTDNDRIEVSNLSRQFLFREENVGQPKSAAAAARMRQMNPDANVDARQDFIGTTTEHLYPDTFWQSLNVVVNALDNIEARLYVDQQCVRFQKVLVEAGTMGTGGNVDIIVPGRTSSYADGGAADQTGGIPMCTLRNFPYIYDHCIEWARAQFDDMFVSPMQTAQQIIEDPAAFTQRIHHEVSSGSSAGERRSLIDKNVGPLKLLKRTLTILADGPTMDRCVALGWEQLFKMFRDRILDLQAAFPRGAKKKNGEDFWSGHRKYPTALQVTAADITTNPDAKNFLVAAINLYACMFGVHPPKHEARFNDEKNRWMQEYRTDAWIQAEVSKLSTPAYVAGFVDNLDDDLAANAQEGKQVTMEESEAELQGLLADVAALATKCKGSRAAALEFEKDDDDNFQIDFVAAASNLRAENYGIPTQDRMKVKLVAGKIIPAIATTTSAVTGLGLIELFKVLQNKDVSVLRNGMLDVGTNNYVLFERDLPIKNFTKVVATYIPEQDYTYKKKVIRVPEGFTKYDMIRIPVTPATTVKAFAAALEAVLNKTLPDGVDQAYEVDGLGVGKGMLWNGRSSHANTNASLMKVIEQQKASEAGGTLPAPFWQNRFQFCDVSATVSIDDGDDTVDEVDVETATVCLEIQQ

[3] = target: AMP-activated protein kinase, AMPK (Homo sapiens) (UniProt P54646+O43741+P54619+Q9UGJ0+Q9Y478+Q13131+Q9UGI9); test: AMP-dependent Kinase enzyme assay. An in vitro enzyme assay that detects ADP turnover that is directly proportional to AMPK activity. This uses naive AMPK that is activated during the assay with MK-8722; type: functional; details: 30 µM
[4] = target: Sialic acid-binding Ig-like lectin 9 (Homo sapiens) (UniProt Q9Y336); test: Hs-Siglec9 ALPHAscreen SOP 20170721; details: 10 µM
Trypanosoma cruzi = test: Trypanosoma cruzi phosphomannomutase and mannose-1-phosphate guanylyltransferase assay; type: functional; details: 10 µM
[5] = target: T2, Arginase-2, mitochondrial (Homo sapiens) (UniProt P78540); test: in vitro enzyme assay to detect the production of urea directly proportional to the activity of Arginase II; type: functional; details: 33.3 µM; note: in the data most compounds retested in dose-response had high values
T2 sequence (whole entry): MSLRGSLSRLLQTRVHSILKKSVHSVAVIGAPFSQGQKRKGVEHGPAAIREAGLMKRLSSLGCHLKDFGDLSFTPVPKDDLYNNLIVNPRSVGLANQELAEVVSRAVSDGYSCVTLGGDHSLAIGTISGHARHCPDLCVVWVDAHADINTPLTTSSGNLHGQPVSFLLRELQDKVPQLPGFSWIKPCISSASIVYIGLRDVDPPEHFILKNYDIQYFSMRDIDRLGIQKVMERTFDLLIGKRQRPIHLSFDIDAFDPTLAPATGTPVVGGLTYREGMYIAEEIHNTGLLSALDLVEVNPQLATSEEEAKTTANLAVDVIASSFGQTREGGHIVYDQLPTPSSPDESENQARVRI

[6] = target: T3, Proteasome subunit beta (Trypanosoma cruzi) (UniProt O96673); test: Trypanosoma cruzi proteasome chymotrypsin-like activity (TcProtChymo) assay.; note: in the data most compounds retested in dose-response had high values; type: functional; details: 9.37 µM
T3 sequence (whole entry): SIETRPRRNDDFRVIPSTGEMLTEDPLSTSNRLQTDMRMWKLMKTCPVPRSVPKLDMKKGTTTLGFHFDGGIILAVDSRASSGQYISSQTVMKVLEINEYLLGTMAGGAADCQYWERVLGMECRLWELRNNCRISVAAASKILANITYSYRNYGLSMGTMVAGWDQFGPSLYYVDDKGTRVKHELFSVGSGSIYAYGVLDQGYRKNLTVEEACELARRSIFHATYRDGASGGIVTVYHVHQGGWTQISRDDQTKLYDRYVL

Homo sapiens = organism: Homo sapiens; test: To identify inhibition of the IFN signalling (Jak-Stat) pathway via expression of an eGFP reporter gene under the control of an IFN-stimulated response element (ISRE) containing MxA promoter.; type: functional; details: 30 µM
[7] = target: T4, Tyrosyl-tRNA synthetase, putative (Trypanosoma cruzi (strain CL Brener)) (UniProt Q4DSP6); test: Trypanosoma cruzi tyrosyl tRNA synthetase (TcYRS) _High Tyrosine SOP; type: functional; details: 30 µM; note: in the data most compounds retested in dose-response had high values
T4 sequence (whole entry): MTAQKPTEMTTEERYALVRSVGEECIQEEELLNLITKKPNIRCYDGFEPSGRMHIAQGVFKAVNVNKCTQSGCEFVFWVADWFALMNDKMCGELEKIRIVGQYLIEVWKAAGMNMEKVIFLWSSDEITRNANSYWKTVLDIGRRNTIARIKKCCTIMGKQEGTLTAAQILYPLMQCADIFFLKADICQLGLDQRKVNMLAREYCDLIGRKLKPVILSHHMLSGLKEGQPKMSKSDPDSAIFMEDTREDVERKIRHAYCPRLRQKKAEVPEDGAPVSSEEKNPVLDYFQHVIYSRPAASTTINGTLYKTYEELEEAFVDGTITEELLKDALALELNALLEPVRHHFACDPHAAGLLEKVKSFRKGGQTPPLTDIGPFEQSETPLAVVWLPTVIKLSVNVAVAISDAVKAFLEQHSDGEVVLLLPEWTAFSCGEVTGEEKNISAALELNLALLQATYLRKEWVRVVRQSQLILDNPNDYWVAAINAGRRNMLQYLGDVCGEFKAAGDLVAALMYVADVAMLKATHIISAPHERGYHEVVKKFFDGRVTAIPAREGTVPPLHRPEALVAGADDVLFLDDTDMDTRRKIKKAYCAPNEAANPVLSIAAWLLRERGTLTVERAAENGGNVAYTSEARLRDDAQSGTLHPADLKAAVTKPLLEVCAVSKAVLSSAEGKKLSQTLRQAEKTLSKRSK

[8] = target: T4, Tyrosyl-tRNA synthetase, putative (Trypanosoma cruzi (strain CL Brener)); test: Trypanosoma cruzi tyrosyl tRNA synthetase (TcYRS) SOP; type: functional; details: 30 µM
[9] = target: Chromo domain-containing protein 1 (Saccharomyces cerevisiae (strain ATCC 204508 / S288c) (Baker's yeast)) (UniProt P32657); test: ScCHD-1 Enzyme Inhibition Assay; type: functional; details: 30 µM; note: in the data most compounds retested in dose-response had high values
Chromo domain-containing protein 1 (Saccharomyces cerevisiae (strain ATCC 204508 / S288c) (Baker's yeast)), sequence (P32657 whole entry, the tested form may be a part): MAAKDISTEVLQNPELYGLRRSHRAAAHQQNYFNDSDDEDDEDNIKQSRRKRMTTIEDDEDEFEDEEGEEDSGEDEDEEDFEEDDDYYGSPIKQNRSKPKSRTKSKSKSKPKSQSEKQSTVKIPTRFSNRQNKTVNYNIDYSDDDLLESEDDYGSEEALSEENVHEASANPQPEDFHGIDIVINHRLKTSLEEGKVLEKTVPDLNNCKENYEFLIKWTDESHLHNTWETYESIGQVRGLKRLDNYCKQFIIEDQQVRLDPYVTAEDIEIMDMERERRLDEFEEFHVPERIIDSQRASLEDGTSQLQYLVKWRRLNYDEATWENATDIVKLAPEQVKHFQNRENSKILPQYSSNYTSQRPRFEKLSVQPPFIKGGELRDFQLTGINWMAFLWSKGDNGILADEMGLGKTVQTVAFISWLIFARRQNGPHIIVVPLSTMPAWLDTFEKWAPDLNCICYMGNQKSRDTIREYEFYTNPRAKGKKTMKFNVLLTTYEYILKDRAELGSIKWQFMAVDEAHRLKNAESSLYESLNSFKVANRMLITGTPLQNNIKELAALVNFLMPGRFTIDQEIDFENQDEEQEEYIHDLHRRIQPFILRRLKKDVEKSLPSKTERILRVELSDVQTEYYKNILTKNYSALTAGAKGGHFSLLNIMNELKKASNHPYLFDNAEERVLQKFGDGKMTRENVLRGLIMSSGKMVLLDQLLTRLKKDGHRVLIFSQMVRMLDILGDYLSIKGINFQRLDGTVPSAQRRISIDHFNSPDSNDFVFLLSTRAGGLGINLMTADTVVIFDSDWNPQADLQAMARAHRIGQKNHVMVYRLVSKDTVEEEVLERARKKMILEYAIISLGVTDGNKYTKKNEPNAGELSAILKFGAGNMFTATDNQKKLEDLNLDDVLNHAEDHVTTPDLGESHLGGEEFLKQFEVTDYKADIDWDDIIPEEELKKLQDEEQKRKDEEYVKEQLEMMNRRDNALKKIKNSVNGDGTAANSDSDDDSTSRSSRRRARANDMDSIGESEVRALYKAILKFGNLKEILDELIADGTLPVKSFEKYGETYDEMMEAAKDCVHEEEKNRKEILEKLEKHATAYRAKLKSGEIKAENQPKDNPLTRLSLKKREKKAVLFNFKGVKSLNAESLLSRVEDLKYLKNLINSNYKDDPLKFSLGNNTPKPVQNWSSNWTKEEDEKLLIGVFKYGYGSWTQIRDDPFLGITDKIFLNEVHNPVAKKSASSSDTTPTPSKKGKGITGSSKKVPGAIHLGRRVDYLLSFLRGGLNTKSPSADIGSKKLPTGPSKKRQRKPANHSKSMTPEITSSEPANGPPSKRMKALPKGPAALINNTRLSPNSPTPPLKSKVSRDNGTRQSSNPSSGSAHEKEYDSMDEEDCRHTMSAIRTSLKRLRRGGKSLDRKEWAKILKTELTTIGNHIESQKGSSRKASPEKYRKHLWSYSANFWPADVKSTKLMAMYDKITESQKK

Protein translocase subunit SecA (Escherichia coli (strain K12)), sequence (P10408 whole entry): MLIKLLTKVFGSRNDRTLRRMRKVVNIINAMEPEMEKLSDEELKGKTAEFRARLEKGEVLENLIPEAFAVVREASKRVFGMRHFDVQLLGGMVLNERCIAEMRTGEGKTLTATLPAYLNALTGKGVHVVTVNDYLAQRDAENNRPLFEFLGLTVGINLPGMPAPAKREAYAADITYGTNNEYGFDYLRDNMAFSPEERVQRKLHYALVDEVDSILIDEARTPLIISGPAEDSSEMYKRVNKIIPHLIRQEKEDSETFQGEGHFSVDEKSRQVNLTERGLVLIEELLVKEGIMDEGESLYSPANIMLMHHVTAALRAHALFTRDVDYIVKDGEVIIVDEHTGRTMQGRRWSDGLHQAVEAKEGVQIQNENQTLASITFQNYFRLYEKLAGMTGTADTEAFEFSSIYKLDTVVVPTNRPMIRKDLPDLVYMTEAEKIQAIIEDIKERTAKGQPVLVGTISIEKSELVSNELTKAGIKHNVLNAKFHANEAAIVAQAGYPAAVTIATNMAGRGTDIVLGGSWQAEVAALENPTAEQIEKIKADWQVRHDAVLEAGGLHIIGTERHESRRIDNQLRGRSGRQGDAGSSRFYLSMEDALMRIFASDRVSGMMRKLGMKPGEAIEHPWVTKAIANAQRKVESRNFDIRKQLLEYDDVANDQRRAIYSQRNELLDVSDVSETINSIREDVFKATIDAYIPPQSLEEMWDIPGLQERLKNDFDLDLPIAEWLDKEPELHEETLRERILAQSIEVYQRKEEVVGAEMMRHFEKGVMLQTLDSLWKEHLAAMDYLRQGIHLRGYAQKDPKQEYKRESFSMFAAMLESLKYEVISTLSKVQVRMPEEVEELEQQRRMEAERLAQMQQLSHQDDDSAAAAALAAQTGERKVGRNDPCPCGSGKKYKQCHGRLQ
Sialic acid-binding Ig-like lectin 9 (Homo sapiens), sequence (Q9Y336 whole entry): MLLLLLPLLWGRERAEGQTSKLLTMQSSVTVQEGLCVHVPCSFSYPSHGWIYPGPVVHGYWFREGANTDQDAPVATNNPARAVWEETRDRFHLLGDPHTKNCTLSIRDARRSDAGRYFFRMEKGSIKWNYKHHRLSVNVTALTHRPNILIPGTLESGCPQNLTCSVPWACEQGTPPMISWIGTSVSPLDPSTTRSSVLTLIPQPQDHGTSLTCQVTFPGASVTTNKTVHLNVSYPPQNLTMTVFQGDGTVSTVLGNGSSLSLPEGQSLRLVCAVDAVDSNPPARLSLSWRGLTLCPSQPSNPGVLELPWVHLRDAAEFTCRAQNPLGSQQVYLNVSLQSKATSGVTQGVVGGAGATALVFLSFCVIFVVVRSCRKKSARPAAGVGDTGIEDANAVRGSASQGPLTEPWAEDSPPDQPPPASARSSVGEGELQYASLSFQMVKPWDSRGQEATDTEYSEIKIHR

Row | SMILES | Percent Effect [1] | Percent Effect [2] | Percent Effect [3] | Percent Effect [4] | Percent Effect (Trypanosoma cruzi) | Percent Effect [5] | Percent Effect [6] | Percent Effect (Homo sapiens) | Percent Effect [7] | Percent Effect [8] | Percent Effect [9]
1 | NC(=O)c1cnn2c1NCC(CNCCCOc1ccccc1F)C2 (configuration not stated) | -2.54% | 5.26% | 0.424% | 14.6% | 3.38% | -1.15% | 0.167% | 2.29% | 9.31% | 12.2% | -10.9%
2 | COC(=O)N1CCCN(C(=O)NCc2ccc(Cl)s2)CC1 | -1.83% | 16.5% | 4.69% | -2.7% | 0.308% | -4.09% | 12.9% | 19.3% | 7.29% | 15.2% | -27.7%
3 | O=C(NCCC1=CCCCC1)NCc1nnc2n1CCC2 | -2.33% | 15.8% | 1.86% | -11.8% | -5.88% | 7.91% | 6.18% | 7.88% | 7.39% | 16.1% | -8.65%
4 | CCc1c(C)nc2n(c1=O)CC(C(=O)Nc1nccs1)CS2 (configuration not stated) | -7.87% | 13% | -4.33% | -3.77% | 5.62% | 5.81% | 7.31% | 4.32% | 3.17% | 14.1% | -7.44%
5 | CC(NC(=O)NCc1ccoc1)c1ccc2c(c1)CCC(=O)N2 (configuration not stated) | -9.31% | -7.79% | -9.15% | 13% | 12.2% | 2.49% | 28.6% | 16.5% | 8.74% | 24.4% | -9.68%
6 | OCCn1cc(CN2CCN(CCOCC(F)(F)F)CC2)cn1 | 2.27% | 13.5% | -3.44% | -6.72% | -8.63% | -3.14% | 13.6% | 6.37% | 4.95% | 3.66% | -2.78%
7 | Cc1c(I)cccc1C(=O)NCC1(CO)CC1 | -4.35% | 13.5% | -3.32% | 13.5% | 7.14% | 0.952% | 1.38% | -9.36% | 0.529% | 14.6% | -4.29%
8 | COc1ccc(CN2CCCC2Cn2nc(C)nc2C)cc1F (configuration not stated) | -3.83% | 6.33% | 4.88% | 0.831% | -0.718% | 2.8% | 8.58% | 3.7% | 5.21% | 7.59% | -16.6%
9 | CCOc1ccc(N2CCCN=C2NC(=O)c2cccc(Cl)c2)cc1 | -0.891% | 5.2% | 1.42% | 2.2% | -4.62% | -13.8% | 14.6% | 1.55% | 3.23% | 13.6% | 0.903%
10 | CN(C)C(=O)CN(C)C(=O)c1cnc(Cc2ccc(F)cc2)s1 | -5.52% | 0% | -1.38% | -1.9% | -1.07% | 3.12% | 17.8% | -4.01% | 0.546% | 8.64% | -7.08%
11 | CN(CC1CCCCO1)C(=O)c1ccnc(OC2CCC2)c1 (configuration not stated) | 3.17% | 0% | -6.16% | 1.71% | 6.18% | 10.9% | 8.62% | 29.6% | -1.59% | 0% | -2.67%
12 | NC(=O)CN1CCC(NC(=O)c2ccn(-c3cccc(F)c3)n2)CC1 | -1.05% | 4.17% | -2.99% | -2.99% | -7.68% | 3.97% | 11.1% | 0.719% | 1.05% | -2.56% | -2.21%
13 | Cc1c(C(=O)NCC(C)C)nnn1-c1cccc2c1CCN(C)C2 | -4.34% | 2.63% | 0.913% | 2.87% | -0.682% | -2.37% | 11.2% | 18.4% | 5.32% | 15.6% | -0.534%
14 | O=C(CN1CCC(c2ccnn2CCO)CC1)NCc1cccs1 | -3.33% | 15.2% | -3.55% | -6.32% | 1.23% | 1.52% | 2.87% | -10.7% | 8.37% | 24.1% | -5.84%
15 | O=C(NCC1CCN(C(=O)c2ccoc2)CC1)c1ccccc1Br | -6.61% | 5.48% | 3.13% | -5.78% | -4.7% | -0.455% | 15.6% | -0.0227% | 3.23% | 5% | -4.05%
16 | Cc1cc(N(C)Cc2cc(C)on2)n2nc(C)c(C)c2n1 | 1.74% | 4.17% | -0.739% | -6.39% | -6.71% | 1.32% | 11.4% | 10.3% | 2.1% | 7.69% | -5.04%
17 | Cc1nonc1CC(=O)N1C[C@@H]2CC[C@H](C1)N(Cc1ccccc1)C2=O | -5.85% | -2.7% | -1.13% | 6.66% | -4.83% | -2.86% | 6.9% | 0.776% | 0.529% | 2.44% | -2.68%
18 | Cc1nn(C)c(N(C)C)c1CNCC(O)c1ccccc1 (configuration not stated) | -0.702% | 2.74% | -3.51% | -6.11% | -4.31% | 3.64% | 16.1% | -8.18% | 3.23% | 10% | -3.32%
19 | Cc1nn(CC(C)C)c(N(C)C)c1CNCc1cc2ccccc2[nH]1 | -3.68% | 10.8% | -5.31% | 5.12% | -2.17% | -3.21% | 5.77% | 2.34% | 13.3% | 16.1% | -8.01%
20 | COc1ccc(NC(=O)NC(C)(C)c2noc(C)n2)cc1 | -5.98% | 2.74% | 9.96% | -2.01% | 0.979% | 5% | 13.5% | 7.14% | 4.3% | 12.5% | -1.95%
21 | O=C(NCc1cccnc1)C1=NOC2(CCN(S(=O)(=O)C3CC3)C2)C1 (configuration not stated) | -5.43% | 13.3% | -3.17% | -2.3% | 4.25% | -41.4% | 5.81% | -3.44% | -3.12% | 2.5% | -6.85%
22 | O=C(NCCc1ccccn1)C1=NN(c2ccccc2)C(=O)CN1 | 0.741% | 15.2% | 0.826% | -11.6% | -9.16% | 6.08% | 4.83% | 11.7% | 2.46% | 13.9% | -1.69%
